HP1b binding inh – HP1-beta chromodomain-methylated histone interaction inhibition. AlphaScreen HP1-beta / biotin-H3K9me3 peptide binding. Potency, µM (top dose mostly 114 µM), for inactives: at the highest dose activity change, negative = inhibition, usual class: inhibitors. 0.56% of 390,000 active. AID 540317; note: nearly all actives have a fitted effect of over 70% in size
Target sequence (P83916 whole entry, looked up): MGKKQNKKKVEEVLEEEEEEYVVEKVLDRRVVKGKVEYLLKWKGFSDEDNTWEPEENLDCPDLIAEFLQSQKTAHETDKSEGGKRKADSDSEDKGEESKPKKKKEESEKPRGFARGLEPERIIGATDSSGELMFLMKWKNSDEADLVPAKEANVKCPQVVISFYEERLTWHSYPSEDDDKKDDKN
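Compound inhibition of the preformed complex between 50 nM HP1-beta and 50 nM biotinylated H3K9me3 peptide was read by AlphaScreen. Buffer was PBS pH 7.4 with 0.01% Tween-20. Incubations ran 30 min at room temperature, with 10 ug/mL donor/acceptor beads.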
JMJD2A Tudor inh – blocks the human JMJD2A Tudor domain; O75164; AlphaScreen JMJD2A-Tudor / H3K4me3 peptide binding; Potency, µM (titrated, usually from 114 µM), inactives show at the top dose activity change, negative = inhibition, actives largely listed as inhibitors; 4.4% of 390,000 active; AID 504339; note: % is set by controls: 0 for no effect and ±100 for the full control effect; nearly all actives have a fitted effect of over 50% in size
G9a inh – G9a (human) methyltransferase inhibition; Q96KQ7; G9a H3K9 monomethylation, AlphaScreen, 2 h; Potency, µM (series often up to 102 µM), without a hit: at the highest dose activity, negative = inhibition, most hits filed as inhibitors; 8.8% of 350,000 active; note: % is set by controls: 0 for no effect and ±100 for the full control effect; nearly all actives have a fitted effect of over 75% in size
Target sequence (Q96KQ7 913-1193 limits assumed): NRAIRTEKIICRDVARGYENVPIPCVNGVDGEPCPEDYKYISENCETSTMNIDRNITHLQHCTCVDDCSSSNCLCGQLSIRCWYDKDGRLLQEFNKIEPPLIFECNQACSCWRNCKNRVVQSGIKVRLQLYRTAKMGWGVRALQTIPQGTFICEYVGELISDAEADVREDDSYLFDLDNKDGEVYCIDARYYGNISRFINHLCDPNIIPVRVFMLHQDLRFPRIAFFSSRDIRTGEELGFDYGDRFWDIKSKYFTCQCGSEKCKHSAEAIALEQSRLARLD
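Readings reflect AlphaScreen signal from monomethyl-H3K9 antibody detection. HMT at 20 nM; substrate b-H3K9 500 nM; cofactor SAM 20 uM; 2 h RT reaction; compounds tested as titrations in qHTS with 15 min preincubation.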
Sfp PPTase inh – inhibitors of Bacillus subtilis Sfp phosphopantetheinyl transferase | 3.5% of 310,000 active | Q9F4F7 | AID 1490 | Potency, µM, for inactives: largest response in the series, negative = inhibition, usual class: inhibitors | Biochemical Sfp PPTase activity, qHTS;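 note: the enzyme is Sfp with the accession as filed and its product quenches rhodamine fluorescence; 0% = enzyme reaction without inhibitor and -100% = no enzyme wells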
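Reaction rates are the 30-min fluorescence difference (ex 525, em 598 nm) in wells containing 15 nM Sfp, 5 uM rhodamine-CoA and 12.5 uM BHQ-2-YbbR at pH 7.6 with 10 mM MgCl2.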
TDP1 block – inhibitors of human tyrosyl-DNA phosphodiesterase TDP1. recombinant TDP1, AlphaScreen DNA substrate cleavage. 0.28% of 350,000 active. Potency, µM (doses to about 130 µM), without a hit: at the top dose activity change, negative = inhibition, hits mostly inhibitors. Q9NUW8; note: % is set by controls: 0 for no effect and ±100 for the full control effect; nearly all actives have a fitted effect of over 40% in size
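Recombinant E. coli-expressed Tdp1 (1 nM) preincubated with compound 15 min at RT, then 5'-biotin/3'-phosphotyrosine-FITC DNA substrate (15 nM) added for 5 min. AlphaScreen beads (10 ug/ml) added, 10 min RT; tyrosine-FITC cleavage read as signal loss.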
BAZ2B block – blocks human BAZ2B; Q9UIF8; AlphaScreen BAZ2B-H3K14Ac peptide displacement; Potency, µM (series often up to 114 µM), without a hit: top-dose activity change, negative = inhibition, most hits filed as inhibitors; 4.4% of 360,000 active; AID 504333; note: % is set by controls: 0 for no effect and ±100 for the full control effect; nearly all actives have a fitted effect of over 60% in size
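AlphaScreen luminescence quantifies BAZ2B engagement of H3K14Ac peptide; the protein and biotinylated peptide are both at 50 nM final, buffer PBS pH 7.4 with 0.01% Tween-20, all steps at room temperature.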
* marks the source's active call; other numbers are inactive results; ? = inconclusive; . = no result shown; [ ] = another dose, or the depositor's remark. This is a sample that favours compounds with a hit; in the whole collection about 12% have one here. Calls come from the whole dose curve; as a rule, active = well fitted curve in the direction sought with a large enough effect; inconclusive = small, poorly fitted or top-dose-only effect, or another doubt; inactive = no such curve, though single readings can be large; an effect the other way counts as inactive or inconclusive. Potency is the fitted concentration of half-maximal effect.

SMILES	HP1b binding inh	JMJD2A Tudor inh	G9a inh	Sfp PPTase inh	TDP1 block	BAZ2B block
Cc1noc(C)c1-c1nccc(N2CCN(C)CC2)n1	.	.	-20%[0.501 µM]	4%	.	.
CCOC(=O)c1c(S(=O)(=O)NCC(=O)Nc2ccc(C)c(Cl)c2)c(C)n(C)c1C	-21%	-32%	8%[59 µM]	.	5%	?
COCCCNC(=O)C1=CCN(S(=O)(=O)c2ccc(C)cc2)CC1	48%	-4%	35µM*	9%	4%	-12%[57.1 µM]
CCCn1c(N)c(N(CCOC)C(=O)CSCC(=O)Nc2cccc(C)c2)c(=O)[nH]c1=O	29%	-3%	50µM*	.	-3%	2%
O=C(CSc1nnc(C2CC2)n1Cc1ccccc1)c1ccc(S(=O)(=O)N2CCOCC2)cc1	42%	-35%	3.2µM*	13µM*	-6%	1%
CCC(c1nnc(SCC(=O)Nc2cc(C)on2)o1)N(C)C (stereo not given)	22%	?	?	.	0%	?
O=C1CC(C(=O)Nc2cccc(Cl)c2)n2ncnc2N1 (stereo not given)	34%	-10%	-3%	20%	0%	-14%
CN(C)S(=O)(=O)c1cccc(N=C2NN=C(c3ccccc3)CS2)c1	?	-34%	35µM*	10%	8%	-5%
CCCCSc1nc2c([nH]1)c(=O)n(C)c(=S)n2C	23%	-8%	.	.	.	.
Cc1ccc2oc(C(=O)NCC(c3ccco3)N(C)C)c(C)c2c1 (stereo not given)	33%	-7%	-4%	1%	12%	-22%[57.1 µM]
C[C@H]1O[C@@H](n2cc(F)c(=O)[nH]c2=O)[C@H](O)[C@H]1O	.	.	1%[59 µM]	.	.	.
OC[C@H]1NC[C@@H](O)[C@@H](O)[C@H]1O	.	.	.	-20%	8%[56.1 µM]	.
CCCCN(C)C(=O)C1CCN(c2ccc(S(=O)(=O)N3CCOCC3)cc2[N+](=O)[O-])CC1	23%	-8%	-2%[0.501 µM]	.	14%	?
Cn1c(=O)n(C)c2cc(NS(=O)(=O)c3ccc(C(C)(C)C)cc3)c(NCc3ccccc3)cc21	?	22µM*	14µM*	.	4%[12.3 µM]	40µM*
CCOc1ccccc1NS(=O)(=O)c1cc2c3c(c1)CC(=O)N3CCC2	25%	-15%	-1%	3%	2%	-14%
O=C(c1cc2ccccc2cc1O)N1CCCC(C(F)(F)F)C1 (stereo not given)	26%	-15%	.	-12%	4%	79µM*
Cc1ccccc1NC(=S)/C(=C(\[O-])c1ccc(C)c([N+](=O)[O-])c1)[n+]1ccccc1	-12%	-35%	?	-19%	5%	?
COc1cc2c(cc1OC)CN(C1CC(=O)N(c3c(C)cccc3C)C1=O)CC2 (stereo not given)	7%	-32%	79µM*	6%	0%	-23%
Cc1nc(NCCc2ccccc2)sc1C(=O)N(C)C	-17%	-4%	25µM*	?	5%	6%
COc1ccccc1-n1c(-c2cn(C)nc2C)n[nH]c1=S	15%	22µM*	7.1µM*	56µM*	-4%	-1%
O=C(Cc1cccs1)NC(Cc1c[nH]c2ccccc12)C(=O)O (stereo not given)	2%	22µM*	56µM*	6%	10%	-18%
CCc1cc(-c2n[nH]c(CCC(=O)O)c2-c2nc3ccccc3n2C)c(O)cc1O	29%	-17%	7.1µM*	0%	0%	-25%
CN(C)S(=O)(=O)c1cccc(NC(=O)c2ccc(N3CCOCC3)c([N+](=O)[O-])c2)c1	-5%	-33%	50µM*	?	2%	?
CC(=O)Nc1nc(-c2ccc3c(c2)CC(C)N3C(=O)C2CC2)c(C)s1 (stereo not given)	?	-32%	25µM*	50µM*	.	?
CC1=NN(c2ccc(Br)cc2)C(=O)/C1=C/c1ccc(-c2ccccc2C(=O)O)o1	?	32µM*	35µM*	5%	.	35µM*
SMILES	HP1b binding inh	JMJD2A Tudor inh	G9a inh	Sfp PPTase inh	TDP1 block	BAZ2B block
CCOc1ccc(OCC)c(S(=O)(=O)N2CCN(c3cccc(C)c3C)CC2)c1	40%	0%	12%[59 µM]	.	3%	-5%
Cc1cc(C(=O)C[N+]2(C)CCOCC2)c(C)n1-c1ccc(Br)cc1	-5%	?	-27%	13%	3%	-37%
Cc1cccc(OCC(=O)NCC(=O)N=Nc2c(O)[nH]c3ccc([N+](=O)[O-])cc23)c1	18%	-23%	?	-16%	-11%	?
CC(=O)N(CCC(Cc1ccccc1)c1ccc2c(c1)OCO2)Cc1ccccc1F (stereo not given)	41%	-8%	22%	71µM*	-3%	-3%
COc1ccccc1Oc1c(NS(=O)(=O)c2ccc(C(C)(C)C)cc2)nc(-c2ncccn2)nc1OCCO	.	.	10%[12.7 µM]	56µM*	.	.
Cc1ccc(OCC(=O)NCC(=O)OCc2cc(=O)n3nc(C)sc3n2)cc1	54%	-15%	-1%[59 µM]	.	7%	-12%
C(=NN=C1c2ccccc2-c2ccccc21)c1ccc2c(c1)OCO2	50µM*	20µM*	.	.	.	.
COCCCNC(=O)c1cc2cc(Br)ccc2oc1=O	27%	-12%	-9%	14%	0%	-16%
CN(C)CCCN(C(=O)c1ccc(S(=O)(=O)N2CCCC2)cc1)c1nc2ccc(Br)cc2s1	14%	?	50µM*	-13%	7%	?
O=C(O)c1cccc2cccnc12	-12%	-3%[11.4 µM]	2%[59 µM]	?	4%	?
O=C(O)c1cccc(NC(=O)c2ccc(S(=O)(=O)c3ccccc3)cc2)c1	33%	-12%	-8%[59 µM]	8%	3%	-9%
CC(C)c1cc(C(=O)N2CCCC(Nc3ccc(F)cc3)C2)nc(N)n1 (stereo not given)	5%	-18%	-8%[12.7 µM]	0%	2%	-14%
CCn1c(C(=O)N2CCc3ccccc3C2)cc2sccc21	20%	-35%	50µM*	-9%	7%	-35%
COCCCn1cn[nH]c1=S	36%	?	?	?	8%	6%
CCCCC(=O)O[C@]1(C(=O)CO)CCC2C3CCC4=CC(=O)CCC4(C)C3C(O)CC21C (stereo not given in full)	.	.	-3%[12.7 µM]	17%	.	.
CC(=O)Nc1ccc(C2=NNC(=Nc3cccc(S(=O)(=O)N(C)C)c3)SC2)cc1	?	35µM*	25µM*	13µM*	5%	-32%
COc1cc(N=Nc2c(O)c3ccccc3[nH]c2=O)c(OC)cc1N=Nc1ccccc1	?	?	45µM*	-8%	9%	?
Cn1cnnc1SCC(=O)NC(=O)NCc1ccccc1	42%	-1%	4%[59 µM]	.	1%	9%
Cc1ccc(Cl)c(Nc2ccccc2C(=O)O)c1Cl	15%	-19%	3%[59 µM]	-10%	6%	5%

Screening results from PubChem BioAssay.
